Shown are actives, neighbours in structure and some others; about 0.69% of the full set was active somewhere.
E coli RNAP – inhibitors of Escherichia coli RNA polymerase | E. coli RNA polymerase, fluorescence transcription assay | P0A8V2 | 0.2% of 62,000 active | AID 559 | inhibition, %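 (tested at 10 µM)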; in the data active = inhibition above about 20%;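 note: 0% = enzyme without compound and 100% = no enzyme blank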
FXIIa mix inh – blocks human factor XIIa in pooled compound mixtures; P00748; 0.2% of 62,000 active; inhibition, % at 5 µM; purified FXIIa, fluorogenic substrate;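 note: 0% = enzyme without compound and 100% = no enzyme blank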
MMP13 inh – inhibitors of human MMP13. P45452. MMP-13 fTHP FRET cleavage, Mca fluorescence. inhibition, % at 4 µM. 0.07% of 65,000 active;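 active = inhibition above the mean of compound-free control plate wells plus 3 SD, cut at about 14% in these data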;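 note: 0% = DMSO wells and 100% = wells with reference MMP-13 inhibitor after basal subtraction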
MT1-MMP txn act – activates MT1-MMP transcription; HT1080 MT1-MMP promoter luciferase reporter, luminescence, overnight; hits give high values; activation factor at 10 µM; 0.16% of 86,000 active; AID 750;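 active = activation factor of at least 2 for MT1-MMP transcription at 10 µM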
WNV NS2B-NS3 inh – WNV NS2B-NS3 proteinase inhibition. WNV NS2B-NS3 protease, fluorogenic substrate Ex360/Em465; hits give low values. 0.18% of 65,000 active. z-score (test concentration not listed). AID 577; in the data active = z-score below about -3
Target sequence (P06935 1371-1501 limits assumed): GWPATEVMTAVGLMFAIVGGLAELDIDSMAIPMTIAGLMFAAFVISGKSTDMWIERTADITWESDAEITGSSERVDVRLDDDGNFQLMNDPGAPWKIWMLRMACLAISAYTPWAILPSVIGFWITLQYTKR
Target sequence (P06935 1502-1679 limits assumed): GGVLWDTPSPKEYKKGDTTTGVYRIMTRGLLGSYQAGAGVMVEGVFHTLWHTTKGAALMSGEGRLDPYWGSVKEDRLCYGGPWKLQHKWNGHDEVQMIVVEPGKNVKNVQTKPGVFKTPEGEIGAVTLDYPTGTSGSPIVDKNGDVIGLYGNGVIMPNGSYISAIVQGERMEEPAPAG
FXIa inh mix – inhibitors of human coagulation factor XIa, pooled mixtures. purified FXIa, fluorogenic substrate. inhibition, % at 5 µM. 0.19% of 62,000 active. AID 680;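 note: each value is inhibition by a whole ten-compound pool holding the compound; 0% = enzyme with no mixture and 100% = wells lacking enzyme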
* = called active by the depositor; . = no result given. Cut-off read from the data, not from the text of the source, unless noted: active = inhibition above about 20% (passing the limit was not always enough); inactive = the rest.

SMILES | E coli RNAP | FXIIa mix inh | MMP13 inh | MT1-MMP txn act | WNV NS2B-NS3 inh | FXIa inh mix
CN1C(=O)/C(=C2/C=CC=CN2C)OC1=S | 1.6 | 6.8 | -6.3 | 1 | -1.81 | -14.4
CCOC(=O)c1[nH]c(C)c(C(=O)OCC)c1C | 8.9 | -16.8 | -0.1 | 1.2 | 0.66 | -5.4
COC(=O)c1cccc(C23CC4(C2)[C@H](CN(Cc2ccc(C(F)(F)F)cc2)[C@@H]4c2ccccc2)C3c2ccc(C(F)(F)F)cc2)c1 (stereo partly specified) | . | . | . | 1.1 | . | .
CCN1C(=S)SC(=O)C1=C1C=C(C)N(Cc2ccco2)C(C)=C1 | 7.3 | 6.3 | 18.9* | 1.8 | -0.51 | 8.2
COC(=O)c1ccc(C(/C=C/[C@@H](C)C(=O)NCCc2c[nH]c3ccccc23)NC(=O)OCc2ccccc2)cc1 (stereo partly specified) | . | . | . | 1.1 | . | .
O=C(Cc1ccccc1)N1CCN(C(=O)c2cccs2)CC1 | 7.5 | 8.0 | 1.3 | 1.2 | -0.27 | 4.4
O=P(N[C@@H](c1ccccc1)[C@@H]1C[C@H]1CCO)(c1ccccc1)c1ccccc1 | . | . | . | 1.3 | . | .
CCN1C(=O)/C(=C2/C=CC=CN2C)SC1=S | 9.5 | 6.5 | 20.5* | 1.2 | 0.41 | -2.0
COC(=O)c1ccc(C(NC(=O)OCc2ccccc2)/C(=C/[C@@H](C)C(=O)NCc2ccccc2)C(F)(F)F)cc1 (stereo partly specified) | . | . | . | 1.1 | . | .
COC(=O)[C@@]1(Cc2ccc(F)cc2)[C@H]2c3cc(C(=O)N(C)C)n(Cc4cccc5ccccc45)c3C[C@H]2CN1C(=O)c1ccccc1 | . | . | . | 1.2 | . | .
CC1(C)OCC(CSC2=C(SCC3COC(C)(C)O3)C(=O)c3ncccc3C2=O)O1 (stereo unspecified) | . | . | . | 1.2 | . | .
COc1ccccc1NC(=O)c1ccc(N)cc1 | 6.2 | -16.2 | 0.9 | 1.2 | -1.44 | 18.0
CCOC(=O)C1=C(COc2ccccc2)NC(=O)NC1c1ccc(Br)cc1 (stereo unspecified) | . | . | . | 1 | . | .
COc1ccccc1NC(=O)c1cc2ccccc2o1 | . | . | . | 2* | . | .
CCn1c(SCC(=O)Nc2ccc3c(c2)OCCO3)nnc1-c1ccco1 | 4.5 | -16.0 | 5.1 | 0.9 | 0.18 | 10.5
CCCC(=O)Nc1ccc(NC(=O)C23CC4CC(CC(C4)C2)C3)cn1 | -3.6 | 2.7 | 1.1 | 1.5 | -4.83* | -0.1
CC(=O)c1cc2c(O)c(O)ccc2o1 | 21.1* | 0.4 | -1.8 | 1.2 | 1.22 | 1.9
COC(=O)c1ccc(C(/C=C/[C@@H](C)C(=O)NCc2cc(C)n(C)n2)NC(=O)OCc2ccccc2)cc1 (stereo partly specified) | . | . | . | 1.1 | . | .
O=C(COc1ccc(F)cc1)N1CCC(c2ccccc2)C1 (stereo unspecified) | . | . | . | 2.1* | . | .
CCCNC(=O)c1c(NC(=O)C2COc3ccccc3O2)sc2c1CCCC2 (stereo unspecified) | . | . | . | 1.4 | . | .
c1ccc(-c2n[nH]c(-c3ccccn3)n2)nc1 | 22.2* | -2.3 | 5.2 | 1.2 | 2.27 | 6.6
COCCN1C(=O)c2ccccc2C(C(=O)NCc2ccco2)C1c1c[nH]c2ccccc12 (stereo unspecified) | 5.7 | 2.5 | 11.1 | 1.1 | -0.22 | 3.0
C[C@@H](C(=O)Nc1ccc2ccccc2c1)[C@@H]1C[C@@]1(C)[C@@H](NS(=O)(=O)c1ccc(-c2ccccc2)cc1)c1ccccc1 | . | . | . | 1.2 | . | .
CN(Cc1cc(=O)[nH]c2ccccc12)C(=O)c1ccccc1 | . | 7.6 | 2.1 | 2.2* | -0.9 | 7.2
COc1ccc(C2C(C(=O)NCc3cccnc3)c3ccccc3C(=O)N2C)cc1OC (stereo unspecified) | 4.3 | -17.2 | 9.4 | 1 | -0.75 | 8.6
SMILES | E coli RNAP | FXIIa mix inh | MMP13 inh | MT1-MMP txn act | WNV NS2B-NS3 inh | FXIa inh mix
COc1cc(C2c3c(oc4c(C)cc(C)cc4c3=O)C(=O)N2Cc2cccnc2)ccc1O (stereo unspecified) | 8.8 | 13.0 | 31.9* | 1 | 0.56 | 6.2
COc1ccc2oc(C(=O)c3ccccc3)c(N)c2c1 | . | . | . | 2.1* | . | .
Cc1cc(C)nc(NC(=O)CSc2nc3ccccc3o2)n1 | . | . | . | 1.4 | . | .
O=C(COc1ccc(Cl)cc1Cl)NC(=O)N1CCCCC1 | -0.5 | -0.3 | 14.3* | 0.9 | -1.59 | 7.0
CC1=NC(=O)C(N=Nc2cccc(O)c2)N1c1ccccc1 (stereo unspecified) | . | . | . | 2* | . | .
COc1cccc(-c2nnn(CC(=O)NC3CCCC3)n2)c1OC | 8.9 | 5.9 | 3.0 | 1.1 | -0.21 | 21.9*
COc1ccccc1-n1c(C)nnc1SCC(=O)Nc1cc(C)cc(C)c1 | 3.2 | 1.2 | -2.6 | 1.9 | -9.13* | 4.1
OC(CNCCCN1CCCCC1)COc1ccccc1 (stereo unspecified) | 5.9 | 5.2 | 1.3 | 1 | -5.96* | 4.8
CC1=C(C#N)C(Nc2ccc(C)cn2)(C(F)(F)F)C(=O)N1 (stereo unspecified) | . | . | . | 1.1 | . | .
